From paper PMC7862700, “An all-to-all approach to the identification of sequence-specific readers for epigenetic DNA modifications on cytosine”

Legend:
Assay in all cases: DAPPL (digital affinity profiling via proximity ligation, sequencing); 10 mM Tris-HCl pH 7.5, 50 mM NaCl, 1 mM DTT, 4% glycerol, room temperature, 30 min; GST-TFs on glutathione beads, 16-mer random dsDNA library, 0.1% formaldehyde crosslink after washing; high values mean tight binding
Details in all cases: protein: recombinant; tags: N-terminal GST; dsDNA, one strand shown
ERF = target: T1, ERF (Homo sapiens, UniProt P50548 1-548)
T1 sequence: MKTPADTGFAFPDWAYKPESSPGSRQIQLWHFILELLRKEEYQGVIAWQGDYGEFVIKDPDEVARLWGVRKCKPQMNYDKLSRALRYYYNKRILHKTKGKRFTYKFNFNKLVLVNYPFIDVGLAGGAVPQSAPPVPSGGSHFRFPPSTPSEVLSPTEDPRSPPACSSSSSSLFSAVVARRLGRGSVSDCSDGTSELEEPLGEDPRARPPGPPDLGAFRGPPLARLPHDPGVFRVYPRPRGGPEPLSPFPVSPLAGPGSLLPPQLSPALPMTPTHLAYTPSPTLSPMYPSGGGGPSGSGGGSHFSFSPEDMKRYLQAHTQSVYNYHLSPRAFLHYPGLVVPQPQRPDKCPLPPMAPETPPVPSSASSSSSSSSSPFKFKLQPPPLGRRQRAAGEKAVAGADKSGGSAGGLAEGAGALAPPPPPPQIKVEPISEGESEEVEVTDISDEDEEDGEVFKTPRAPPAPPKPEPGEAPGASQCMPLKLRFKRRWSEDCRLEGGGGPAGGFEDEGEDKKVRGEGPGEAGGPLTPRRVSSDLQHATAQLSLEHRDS
Outline: (§1)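 Human transcription factors carrying a GST fusion were produced in yeast, bound to glutathione beads, tagged with DNA barcodes and pooled together with a tag-only sample. Each pool was held with 200 nmole of a random double-stranded 16-mer DNA library in Tris/NaCl/DTT/glycerol buffer for 30 min at room temperature, then washed, crosslinked in 0.1% formaldehyde, proximity-ligated with BsaI/T4 ligase (1 h, 37 °C), PCR-amplified and sequenced on an Illumina NextSeq500. Binding signal is the read frequency of each hexamer for a given factor divided by its frequency in the tag-only sample.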

ETV3L = target: T2, ETV3L (Homo sapiens, UniProt Q6ZN32 1-361)
T2 sequence: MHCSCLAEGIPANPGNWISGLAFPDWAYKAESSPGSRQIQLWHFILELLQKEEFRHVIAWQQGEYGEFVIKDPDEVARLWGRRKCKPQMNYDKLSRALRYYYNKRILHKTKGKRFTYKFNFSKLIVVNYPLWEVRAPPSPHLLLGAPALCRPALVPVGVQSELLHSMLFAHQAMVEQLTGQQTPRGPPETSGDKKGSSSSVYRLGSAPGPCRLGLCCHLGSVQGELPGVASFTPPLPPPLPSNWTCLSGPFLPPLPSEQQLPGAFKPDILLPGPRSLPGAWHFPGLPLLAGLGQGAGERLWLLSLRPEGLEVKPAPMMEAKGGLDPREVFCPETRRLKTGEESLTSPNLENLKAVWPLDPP
Outline: as §1

ETS2 = target: T3, ETS2 (Homo sapiens, UniProt P15036 1-469)
T3 sequence: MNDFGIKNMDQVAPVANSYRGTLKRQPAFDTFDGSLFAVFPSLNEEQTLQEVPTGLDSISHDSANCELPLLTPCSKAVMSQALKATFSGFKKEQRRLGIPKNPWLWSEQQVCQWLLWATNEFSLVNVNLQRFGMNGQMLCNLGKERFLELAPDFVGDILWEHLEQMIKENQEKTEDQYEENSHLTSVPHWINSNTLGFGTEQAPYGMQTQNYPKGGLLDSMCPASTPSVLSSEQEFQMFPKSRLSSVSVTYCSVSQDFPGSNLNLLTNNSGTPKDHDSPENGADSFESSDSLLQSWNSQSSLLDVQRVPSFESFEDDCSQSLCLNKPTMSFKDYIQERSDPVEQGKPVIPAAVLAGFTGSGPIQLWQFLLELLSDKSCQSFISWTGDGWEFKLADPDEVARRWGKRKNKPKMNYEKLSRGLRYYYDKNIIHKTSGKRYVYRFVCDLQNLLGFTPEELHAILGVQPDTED
Outline: as §1

SPDEF = target: T4, SPDEF (Homo sapiens, UniProt O95238 1-335)
T4 sequence: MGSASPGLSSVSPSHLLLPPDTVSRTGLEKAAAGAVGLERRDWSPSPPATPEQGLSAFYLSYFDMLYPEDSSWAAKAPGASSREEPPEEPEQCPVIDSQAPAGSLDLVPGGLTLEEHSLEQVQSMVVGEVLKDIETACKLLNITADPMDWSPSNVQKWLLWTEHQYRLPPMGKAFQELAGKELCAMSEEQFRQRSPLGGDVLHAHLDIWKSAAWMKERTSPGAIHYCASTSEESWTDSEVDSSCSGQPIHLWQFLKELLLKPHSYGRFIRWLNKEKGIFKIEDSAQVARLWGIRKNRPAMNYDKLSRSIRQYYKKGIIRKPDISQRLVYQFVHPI
Outline: as §1

ETV7 = target: T5, ETV7 (Homo sapiens, UniProt Q9Y603 1-341)
T5 sequence: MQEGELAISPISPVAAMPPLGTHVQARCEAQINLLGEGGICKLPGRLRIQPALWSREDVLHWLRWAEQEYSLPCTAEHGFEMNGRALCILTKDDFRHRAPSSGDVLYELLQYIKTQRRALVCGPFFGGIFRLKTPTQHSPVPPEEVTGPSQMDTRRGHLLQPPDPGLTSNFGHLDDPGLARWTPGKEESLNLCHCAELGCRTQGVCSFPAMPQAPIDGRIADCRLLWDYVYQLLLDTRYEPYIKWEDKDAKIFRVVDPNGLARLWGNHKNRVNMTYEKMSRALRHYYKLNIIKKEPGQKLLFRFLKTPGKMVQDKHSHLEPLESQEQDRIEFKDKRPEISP
Outline: as §1

ELF5 = target: T6, ELF5 (Homo sapiens, UniProt Q9UKW6-2 1-255)
T6 sequence: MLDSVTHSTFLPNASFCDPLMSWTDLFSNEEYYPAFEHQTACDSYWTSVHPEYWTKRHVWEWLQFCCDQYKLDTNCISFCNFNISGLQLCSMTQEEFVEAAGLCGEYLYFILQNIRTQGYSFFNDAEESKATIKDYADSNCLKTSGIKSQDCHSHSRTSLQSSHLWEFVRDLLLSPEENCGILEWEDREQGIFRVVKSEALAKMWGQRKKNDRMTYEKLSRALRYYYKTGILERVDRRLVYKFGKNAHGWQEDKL
Outline: as §1

ETV3 = target: T7, ETV3 (Homo sapiens, UniProt P41162-2 1-143)
T7 sequence: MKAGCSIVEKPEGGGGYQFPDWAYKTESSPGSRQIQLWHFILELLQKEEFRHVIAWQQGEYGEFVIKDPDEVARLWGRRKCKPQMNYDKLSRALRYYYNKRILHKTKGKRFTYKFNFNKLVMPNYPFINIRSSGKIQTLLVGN
Outline: as §1

ETV6 = ETV6 (Homo sapiens, UniProt P41212 1-452)
ETV6, sequence (P41212 whole entry): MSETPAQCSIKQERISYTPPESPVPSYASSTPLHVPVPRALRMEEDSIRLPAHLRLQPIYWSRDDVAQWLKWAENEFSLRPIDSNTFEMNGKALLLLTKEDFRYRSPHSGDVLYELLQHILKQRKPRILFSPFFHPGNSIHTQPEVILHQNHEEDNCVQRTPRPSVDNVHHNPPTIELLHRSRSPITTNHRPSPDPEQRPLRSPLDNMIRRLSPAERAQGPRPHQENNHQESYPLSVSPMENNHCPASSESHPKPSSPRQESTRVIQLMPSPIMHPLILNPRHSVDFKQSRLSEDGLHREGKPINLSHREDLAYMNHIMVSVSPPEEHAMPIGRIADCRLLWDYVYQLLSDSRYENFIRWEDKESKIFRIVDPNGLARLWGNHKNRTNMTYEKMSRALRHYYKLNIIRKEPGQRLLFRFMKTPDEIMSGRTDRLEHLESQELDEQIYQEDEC
Outline: as §1

Sequence | binding signal (ERF) | binding signal (ETV3L) | binding signal (ETS2) | binding signal (SPDEF) | binding signal (ETV7) | binding signal (ELF5) | binding signal (ETV3) | binding signal (ETV6)
AACGGC | 1.2 fold enrichment (6-mer frequency, TF over GST control) | 1.23 fold enrichment (6-mer frequency, TF over GST control) | 1.22 fold enrichment (6-mer frequency, TF over GST control) | 1.16 fold enrichment (6-mer frequency, TF over GST control) | 1.11 fold enrichment (6-mer frequency, TF over GST control) | 1.16 fold enrichment (6-mer frequency, TF over GST control) | 1.29 fold enrichment (6-mer frequency, TF over GST control) | 1.26 fold enrichment (6-mer frequency, TF over GST control)
GCACAT | 1.2 fold enrichment (6-mer frequency, TF over GST control) | 1.19 fold enrichment (6-mer frequency, TF over GST control) | 1.12 fold enrichment (6-mer frequency, TF over GST control) | 1.28 fold enrichment (6-mer frequency, TF over GST control) | 1.07 fold enrichment (6-mer frequency, TF over GST control) | 1.1 fold enrichment (6-mer frequency, TF over GST control) | 1.15 fold enrichment (6-mer frequency, TF over GST control) | 1.14 fold enrichment (6-mer frequency, TF over GST control)
TCTCAT | 1.26 fold enrichment (6-mer frequency, TF over GST control) | 1.32 fold enrichment (6-mer frequency, TF over GST control) | 1.26 fold enrichment (6-mer frequency, TF over GST control) | 1.33 fold enrichment (6-mer frequency, TF over GST control) | 1.11 fold enrichment (6-mer frequency, TF over GST control) | 1.24 fold enrichment (6-mer frequency, TF over GST control) | 1.37 fold enrichment (6-mer frequency, TF over GST control) | 1.14 fold enrichment (6-mer frequency, TF over GST control)
GCACCC | 1.21 fold enrichment (6-mer frequency, TF over GST control) | 1.23 fold enrichment (6-mer frequency, TF over GST control) | 1.16 fold enrichment (6-mer frequency, TF over GST control) | 1.17 fold enrichment (6-mer frequency, TF over GST control) | 1.12 fold enrichment (6-mer frequency, TF over GST control) | 1.17 fold enrichment (6-mer frequency, TF over GST control) | 1.24 fold enrichment (6-mer frequency, TF over GST control) | 1.09 fold enrichment (6-mer frequency, TF over GST control)
CAGCTT | 1.28 fold enrichment (6-mer frequency, TF over GST control) | 1.2 fold enrichment (6-mer frequency, TF over GST control) | 1.21 fold enrichment (6-mer frequency, TF over GST control) | 1.24 fold enrichment (6-mer frequency, TF over GST control) | 1.15 fold enrichment (6-mer frequency, TF over GST control) | 1.11 fold enrichment (6-mer frequency, TF over GST control) | 1.21 fold enrichment (6-mer frequency, TF over GST control) | 1.11 fold enrichment (6-mer frequency, TF over GST control)
GAACAC | 1.11 fold enrichment (6-mer frequency, TF over GST control) | 1.18 fold enrichment (6-mer frequency, TF over GST control) | 1.12 fold enrichment (6-mer frequency, TF over GST control) | 1.26 fold enrichment (6-mer frequency, TF over GST control) | 1.15 fold enrichment (6-mer frequency, TF over GST control) | 1.17 fold enrichment (6-mer frequency, TF over GST control) | 1.14 fold enrichment (6-mer frequency, TF over GST control) | 1.13 fold enrichment (6-mer frequency, TF over GST control)
TTATAA | 1.15 fold enrichment (6-mer frequency, TF over GST control) | 1.19 fold enrichment (6-mer frequency, TF over GST control) | 1.2 fold enrichment (6-mer frequency, TF over GST control) | 1.17 fold enrichment (6-mer frequency, TF over GST control) | 1.21 fold enrichment (6-mer frequency, TF over GST control) | 1.19 fold enrichment (6-mer frequency, TF over GST control) | 1.16 fold enrichment (6-mer frequency, TF over GST control) | 1.19 fold enrichment (6-mer frequency, TF over GST control)
CTTTAC | 1.3 fold enrichment (6-mer frequency, TF over GST control) | 1.46 fold enrichment (6-mer frequency, TF over GST control) | 1.36 fold enrichment (6-mer frequency, TF over GST control) | 1.35 fold enrichment (6-mer frequency, TF over GST control) | 1.38 fold enrichment (6-mer frequency, TF over GST control) | 1.35 fold enrichment (6-mer frequency, TF over GST control) | 1.39 fold enrichment (6-mer frequency, TF over GST control) | 1.41 fold enrichment (6-mer frequency, TF over GST control)
AAGTCA | 1.2 fold enrichment (6-mer frequency, TF over GST control) | 1.19 fold enrichment (6-mer frequency, TF over GST control) | 1.21 fold enrichment (6-mer frequency, TF over GST control) | 1.18 fold enrichment (6-mer frequency, TF over GST control) | 1.24 fold enrichment (6-mer frequency, TF over GST control) | 1.21 fold enrichment (6-mer frequency, TF over GST control) | 1.15 fold enrichment (6-mer frequency, TF over GST control) | 1.26 fold enrichment (6-mer frequency, TF over GST control)
CTTGGC | 1.35 fold enrichment (6-mer frequency, TF over GST control) | 1.15 fold enrichment (6-mer frequency, TF over GST control) | 1.03 fold enrichment (6-mer frequency, TF over GST control) | 1.14 fold enrichment (6-mer frequency, TF over GST control) | 1.24 fold enrichment (6-mer frequency, TF over GST control) | 1.12 fold enrichment (6-mer frequency, TF over GST control) | 1.12 fold enrichment (6-mer frequency, TF over GST control) | 1.1 fold enrichment (6-mer frequency, TF over GST control)
CCTACA | 1.23 fold enrichment (6-mer frequency, TF over GST control) | 1.35 fold enrichment (6-mer frequency, TF over GST control) | 1.19 fold enrichment (6-mer frequency, TF over GST control) | 1.17 fold enrichment (6-mer frequency, TF over GST control) | 1.15 fold enrichment (6-mer frequency, TF over GST control) | 1.41 fold enrichment (6-mer frequency, TF over GST control) | 1.29 fold enrichment (6-mer frequency, TF over GST control) | 1.29 fold enrichment (6-mer frequency, TF over GST control)
ACACTG | 1.17 fold enrichment (6-mer frequency, TF over GST control) | 1.11 fold enrichment (6-mer frequency, TF over GST control) | 1.06 fold enrichment (6-mer frequency, TF over GST control) | 1.05 fold enrichment (6-mer frequency, TF over GST control) | 1.03 fold enrichment (6-mer frequency, TF over GST control) | 1.05 fold enrichment (6-mer frequency, TF over GST control) | 1.01 fold enrichment (6-mer frequency, TF over GST control) | 1.04 fold enrichment (6-mer frequency, TF over GST control)
